Measurements as given in ChEMBL document CHEMBL1961873, “Compounds: GSK PKIS; Assays: Nanosyn kinase panel” (2012).

Molecular target: Dual specificity tyrosine-phosphorylation-regulated kinase 1B (Homo sapiens) (UniProt Q9Y463);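 also: values are mean percent inhibition of DYRK1B, from the GSK_PKIS set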
Details: at 1 µM

Dual specificity tyrosine-phosphorylation-regulated kinase 1B (Homo sapiens), sequence (Q9Y463 whole entry, looked up): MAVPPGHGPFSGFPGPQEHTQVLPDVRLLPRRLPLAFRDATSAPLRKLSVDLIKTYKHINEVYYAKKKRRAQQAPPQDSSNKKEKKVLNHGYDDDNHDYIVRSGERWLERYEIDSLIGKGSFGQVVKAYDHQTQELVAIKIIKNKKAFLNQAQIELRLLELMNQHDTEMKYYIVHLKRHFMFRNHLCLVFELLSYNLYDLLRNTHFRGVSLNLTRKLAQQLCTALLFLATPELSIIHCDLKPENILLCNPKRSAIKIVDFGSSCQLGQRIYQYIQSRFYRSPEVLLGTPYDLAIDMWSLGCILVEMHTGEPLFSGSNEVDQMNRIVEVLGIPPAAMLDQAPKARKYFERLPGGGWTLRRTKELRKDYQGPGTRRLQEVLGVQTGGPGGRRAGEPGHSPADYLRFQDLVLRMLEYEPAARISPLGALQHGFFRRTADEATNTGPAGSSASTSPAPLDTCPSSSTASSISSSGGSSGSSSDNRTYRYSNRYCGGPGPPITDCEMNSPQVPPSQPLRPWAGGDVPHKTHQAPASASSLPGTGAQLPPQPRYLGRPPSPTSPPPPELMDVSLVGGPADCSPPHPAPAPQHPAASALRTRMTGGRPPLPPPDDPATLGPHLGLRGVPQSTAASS

Structure (SMILES)	inhibition
CS(=O)(=O)CCNCc1cc(-c2cc3c(Nc4ccc(OCc5cccc(F)c5)c(Cl)c4)ncnc3s2)cs1	-0.61%
CCC(=O)Nc1ccc(C)c(-c2ccc(C(=O)NCC3CC3)cc2)c1	0.18%
COc1cc(Nc2ncc3c(C)nc(-c4cccc(C(F)(F)F)c4)n3n2)cc(OC)c1OC	11.2%
Fc1ccc(-c2nc3n(c2-c2ccncc2)CCS3)cc1	-3.89%
NC(=O)c1cc(-c2ccncc2)cc(-c2ccccc2)c1N	17.9%
CCc1nccc2c1nc(-c1nonc1N)n2CC	6.3%
CN(C)c1ccc2c(c1)/C(=C/Nc1ccc(S(N)(=O)=O)cc1)C(=O)N2	24.5%
CS(=O)(=O)CCNCc1ccc(-c2ccc3ncnc(Nc4ccc(OCc5ccccc5)c(Br)c4)c3c2)o1	-4.49%
Cc1nnc(-c2ccc(C)c(-c3ccc(C(=O)NCc4ccc(Cl)cc4)cc3)c2)o1	-4.08%
Cc1ccc(C(=O)NC2CCC2)cc1-c1ccc(C(=O)NCC2CC2)cc1	2.49%
Clc1ccc(CNc2nccc(-c3cnn4ncccc34)n2)cc1	74.2%
c1ccc(-c2n[nH]cc2-c2ccnc(-c3ccc(OCCN4CCOCC4)cc3)c2)nc1	6.5%
CCS(=O)(=O)c1ccc(OC)c(Nc2ncc(-c3cccc(-c4ccccc4F)c3)o2)c1	18.5%
COc1cc2ncn(-c3cc(OCc4cccs4)c(C(N)=O)s3)c2cc1OC	-1.79%
O=C1Nc2ccccc2/C1=C/Nc1ccc(-n2cncn2)cc1	11.6%
C/C(Nc1ccc(S(N)(=O)=O)cc1)=C1/C(=O)Nc2ccccc21	12.7%
CCc1cccc(CC)c1/C=C/c1cncc(C(=O)NC)c1	3.49%

Structure (SMILES)	inhibition
NC(=O)c1cc(-c2ccc(F)cc2)cc(-c2ccncc2)c1N	-1.19%
O=C(NCC1CC1)c1ccc(-c2cccc(C(=O)NC3CC3)c2)cc1	1.93%
COc1ccc2ncn(-c3cc(O[C@H](C)c4ccccc4Cl)c(C(N)=O)s3)c2c1	-1.96%
O=C1Nc2ccc(I)cc2C1=Cc1cc(Br)c(O)c(Br)c1	3.56%
Fc1ccc(-c2ncn(CCCN3CCOCC3)c2-c2ccncc2)cc1	-0.19%
COc1ccc2cc(-c3c(-c4ccncc4)nc(-c4ccc([S+](C)[O-])cc4C)n3C)ccc2c1 (stereo not drawn)	6.41%
COC(=O)Nc1nc2ccc(Sc3ccc(NC(=O)Nc4cc(C(F)(F)F)ccc4F)cc3)cc2[nH]1	3.2%
CN(C)CCCNc1nccc(-c2c(-c3ccc(F)cc3)nn3cc(C(F)(F)F)ccc23)n1	-0.43%
CCS(=O)(=O)c1ccc(OC)c(Nc2ncc(-c3ccccc3Cl)o2)c1	5.7%
Fc1ccc(-c2c(-c3ccncc3)nc3n2CCS3)cc1	-2.54%
CCN(CC)Cc1ccc(Nc2nccc(-c3cnn4ncccc34)n2)cc1	69.2%
COc1cc2ncn(-c3cc(OCCc4ccccc4)c(C(N)=O)s3)c2cc1OC	1.81%
Cc1ccc(NC(=O)c2ccoc2)cc1-c1ccc(C(=O)NCC2CC2)cc1	2.65%
NS(=O)(=O)c1ccc(N/N=C2\C(=O)Nc3ccc(C(=O)NCCCn4ccnc4)cc32)cc1	15.6%
NCc1ccc(-n2c(-c3nonc3N)nc3cnccc32)cc1	36.4%
COc1cccc(-n2cnc3c(N/N=C/c4ccncc4)ncnc32)c1	-0.65%
C[C@@H](Oc1cc(-n2cnc3ccc(OC4CCN(C)CC4)cc32)sc1C(N)=O)c1ccccc1Cl	-3.42%

Molecular target: T1, Dual specificity tyrosine-phosphorylation-regulated kinase 2 (Homo sapiens) (UniProt Q92630);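 also: values are mean percent inhibition of DYRK2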
T1 sequence (whole entry): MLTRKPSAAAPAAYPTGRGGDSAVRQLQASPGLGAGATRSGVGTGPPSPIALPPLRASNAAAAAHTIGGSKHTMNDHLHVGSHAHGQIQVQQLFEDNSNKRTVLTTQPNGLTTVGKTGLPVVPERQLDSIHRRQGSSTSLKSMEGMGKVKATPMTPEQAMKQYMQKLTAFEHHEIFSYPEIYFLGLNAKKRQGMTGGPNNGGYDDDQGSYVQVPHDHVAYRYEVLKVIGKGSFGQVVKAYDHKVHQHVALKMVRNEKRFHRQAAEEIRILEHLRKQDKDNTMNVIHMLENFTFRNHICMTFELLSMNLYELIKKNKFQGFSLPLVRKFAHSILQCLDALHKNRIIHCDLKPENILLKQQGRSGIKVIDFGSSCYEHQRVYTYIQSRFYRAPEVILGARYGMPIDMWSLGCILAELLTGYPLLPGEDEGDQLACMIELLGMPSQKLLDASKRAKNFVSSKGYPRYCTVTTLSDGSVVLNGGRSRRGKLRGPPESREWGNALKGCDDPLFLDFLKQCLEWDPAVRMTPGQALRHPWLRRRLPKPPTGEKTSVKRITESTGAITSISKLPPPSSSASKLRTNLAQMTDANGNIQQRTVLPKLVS
Details: at 0.1 µM

Structure (SMILES)	inhibition
CS(=O)(=O)CCNCc1cc(-c2cc3c(Nc4ccc(OCc5cccc(F)c5)c(Cl)c4)ncnc3s2)cs1	3.75%
CCC(=O)Nc1ccc(C)c(-c2ccc(C(=O)NCC3CC3)cc2)c1	3.11%
COc1cc(Nc2ncc3c(C)nc(-c4cccc(C(F)(F)F)c4)n3n2)cc(OC)c1OC	2.73%
Fc1ccc(-c2nc3n(c2-c2ccncc2)CCS3)cc1	2.91%
NC(=O)c1cc(-c2ccncc2)cc(-c2ccccc2)c1N	3.61%
CCc1nccc2c1nc(-c1nonc1N)n2CC	-0.4%
CN(C)c1ccc2c(c1)/C(=C/Nc1ccc(S(N)(=O)=O)cc1)C(=O)N2	1.54%
CS(=O)(=O)CCNCc1ccc(-c2ccc3ncnc(Nc4ccc(OCc5ccccc5)c(Br)c4)c3c2)o1	2.81%
Cc1nnc(-c2ccc(C)c(-c3ccc(C(=O)NCc4ccc(Cl)cc4)cc3)c2)o1	2.1%
Cc1ccc(C(=O)NC2CCC2)cc1-c1ccc(C(=O)NCC2CC2)cc1	2.22%
Clc1ccc(CNc2nccc(-c3cnn4ncccc34)n2)cc1	0.77%
c1ccc(-c2n[nH]cc2-c2ccnc(-c3ccc(OCCN4CCOCC4)cc3)c2)nc1	-0.9%
CCS(=O)(=O)c1ccc(OC)c(Nc2ncc(-c3cccc(-c4ccccc4F)c3)o2)c1	1.46%
COc1cc2ncn(-c3cc(OCc4cccs4)c(C(N)=O)s3)c2cc1OC	0.17%
O=C1Nc2ccccc2/C1=C/Nc1ccc(-n2cncn2)cc1	3.46%
C/C(Nc1ccc(S(N)(=O)=O)cc1)=C1/C(=O)Nc2ccccc21	-1.67%
CCc1cccc(CC)c1/C=C/c1cncc(C(=O)NC)c1	2.13%

Structure (SMILES)	inhibition
NC(=O)c1cc(-c2ccc(F)cc2)cc(-c2ccncc2)c1N	3.58%
O=C(NCC1CC1)c1ccc(-c2cccc(C(=O)NC3CC3)c2)cc1	2.27%
COc1ccc2ncn(-c3cc(O[C@H](C)c4ccccc4Cl)c(C(N)=O)s3)c2c1	2.27%
O=C1Nc2ccc(I)cc2C1=Cc1cc(Br)c(O)c(Br)c1	4.72%
Fc1ccc(-c2ncn(CCCN3CCOCC3)c2-c2ccncc2)cc1	-0.03%
COc1ccc2cc(-c3c(-c4ccncc4)nc(-c4ccc([S+](C)[O-])cc4C)n3C)ccc2c1 (stereo not drawn)	-0.45%
COC(=O)Nc1nc2ccc(Sc3ccc(NC(=O)Nc4cc(C(F)(F)F)ccc4F)cc3)cc2[nH]1	0.2%
CN(C)CCCNc1nccc(-c2c(-c3ccc(F)cc3)nn3cc(C(F)(F)F)ccc23)n1	1.01%
CCS(=O)(=O)c1ccc(OC)c(Nc2ncc(-c3ccccc3Cl)o2)c1	1.98%
Fc1ccc(-c2c(-c3ccncc3)nc3n2CCS3)cc1	1.26%
CCN(CC)Cc1ccc(Nc2nccc(-c3cnn4ncccc34)n2)cc1	5.06%
COc1cc2ncn(-c3cc(OCCc4ccccc4)c(C(N)=O)s3)c2cc1OC	-0.08%
Cc1ccc(NC(=O)c2ccoc2)cc1-c1ccc(C(=O)NCC2CC2)cc1	1.99%
NS(=O)(=O)c1ccc(N/N=C2\C(=O)Nc3ccc(C(=O)NCCCn4ccnc4)cc32)cc1	4.62%
NCc1ccc(-n2c(-c3nonc3N)nc3cnccc32)cc1	3.41%
COc1cccc(-n2cnc3c(N/N=C/c4ccncc4)ncnc32)c1	0.79%
C[C@@H](Oc1cc(-n2cnc3ccc(OC4CCN(C)CC4)cc32)sc1C(N)=O)c1ccccc1Cl	2.47%
